A short description of test [1]: E. coli DRC41 culture turbidity changes, primary screen, E. coli filamentation inducer project, strain DRC41, OD650, 48 h (AID 1152).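 Note: E. coli MC1000 strain DRC41 lacking acrAB efflux pump and sulA.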 As to conditions: E. coli DRC41 (acrAB sulA), higher = more signal, called active from +8 up or from −8 down.
Test [2] can be described thus: small-molecule binders of probe aLefty1, primary screen, biochemical, small-molecule microarray, 635/667 nm fluorescence (AID 1153).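 Note: score merges spot fluorescence with signal-to-noise ratio from the scanned slide images.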 The settings on record: higher = more signal.
The nature of test [3]: PSAC antagonists in infected red cells, primary screen, cell-based, P. falciparum Indochina, OD700, 1 h (AID 1154). As to conditions: P. falciparum Indochina infected RBC osmotic lysis, higher = more signal, called active from +8 up or from −8 down.
Test [4] is described as follows: PSAC antagonists in infected red cells, primary screen, cell-based, P. falciparum Indochina, OD700, 2 h (AID 1155).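 Note: lysis reports solute entry through the parasite surface anion channel PSAC; channel blockers reduce lysis of infected cells.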 As to conditions: P. falciparum Indochina infected erythrocytes, osmotic lysis OD700; higher = more signal, called active from +8 up or from −8 down.
The nature of test [5]: osmotic lysis modulators in infected erythrocytes, primary screen, PSAC antagonist project, cell-based, P. falciparum Indochina, OD700, 3 h (AID 1156). The settings on record: higher = more signal, called active from +8 up or from −8 down.
The nature of test [6]: PSAC antagonists in infected red cells, primary screen, cell-based, P. falciparum Indochina, OD700, 18 h (AID 1157). As to conditions: P. falciparum Indochina infected erythrocytes, osmotic lysis OD700, 18 h; higher = more signal, called active from +8 up or from −8 down.
A short description of test [7]: modulators of S6 phosphorylation in cells, primary screen, cell-based, A549, cytoblot, luminescence, serum-stimulated (AID 1158).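 Note: serum-stimulated A549 lung adenocarcinoma cells; signal is phosphorylated S6 detected by cytoblot immunostaining with HRP secondary.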 As to conditions: A549 phospho-S6 cytoblot, 5 h, higher = more signal.
The target of test [8] is NADPH oxidase 2 (Homo sapiens) (UniProt P04839). Put plainly: NOX2-dependent H2O2 signal modulators, primary screen, NOX inhibitor project, cell-based, HEK293-NOX2, PMA-stimulated, Amplex Red fluorescence (AID 1159). Note: test concentration not given here. The settings on record: 45 min, higher = more signal, called active from +8 up or from −8 down.
Chain of NADPH oxidase 2 (Homo sapiens) (P04839 whole entry, looked up): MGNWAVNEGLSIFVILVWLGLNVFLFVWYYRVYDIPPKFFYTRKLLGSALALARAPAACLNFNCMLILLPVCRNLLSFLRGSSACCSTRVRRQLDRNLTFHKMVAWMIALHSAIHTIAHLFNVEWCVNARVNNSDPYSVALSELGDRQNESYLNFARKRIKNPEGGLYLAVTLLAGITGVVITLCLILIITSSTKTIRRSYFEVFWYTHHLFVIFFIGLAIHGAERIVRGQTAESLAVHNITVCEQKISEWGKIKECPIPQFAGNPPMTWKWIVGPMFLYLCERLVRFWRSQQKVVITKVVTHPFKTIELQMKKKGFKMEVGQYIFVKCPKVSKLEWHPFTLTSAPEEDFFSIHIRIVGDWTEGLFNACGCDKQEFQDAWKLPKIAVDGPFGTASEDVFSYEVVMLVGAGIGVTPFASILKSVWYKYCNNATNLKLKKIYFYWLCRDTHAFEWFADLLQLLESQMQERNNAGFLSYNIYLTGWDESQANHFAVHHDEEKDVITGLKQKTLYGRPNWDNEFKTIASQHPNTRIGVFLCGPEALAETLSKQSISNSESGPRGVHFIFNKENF
Test [9] addresses NADPH oxidase 4 (Homo sapiens) (UniProt Q9NPH5). Put plainly: NOX4-dependent H2O2 signal modulators, primary screen, NOX inhibitor project, cell-based, HEK293-NOX4, tetracycline-induced, Amplex Red fluorescence (AID 1160). The settings on record: 45 min, higher = more signal, called active from +8 up or from −8 down.
The target of test [10] is NADPH oxidase 5 (Homo sapiens) (UniProt Q96PH1). Put plainly: NOX5-dependent H2O2 signal modulators, primary screen, NOX inhibitor project, cell-based, HEK293-NOX5, Amplex Red fluorescence (AID 1161). As to conditions: HEK293-NOX5, ionomycin, 45 min, higher = more signal.
Chain of NADPH oxidase 5 (Homo sapiens) (Q96PH1 whole entry, looked up): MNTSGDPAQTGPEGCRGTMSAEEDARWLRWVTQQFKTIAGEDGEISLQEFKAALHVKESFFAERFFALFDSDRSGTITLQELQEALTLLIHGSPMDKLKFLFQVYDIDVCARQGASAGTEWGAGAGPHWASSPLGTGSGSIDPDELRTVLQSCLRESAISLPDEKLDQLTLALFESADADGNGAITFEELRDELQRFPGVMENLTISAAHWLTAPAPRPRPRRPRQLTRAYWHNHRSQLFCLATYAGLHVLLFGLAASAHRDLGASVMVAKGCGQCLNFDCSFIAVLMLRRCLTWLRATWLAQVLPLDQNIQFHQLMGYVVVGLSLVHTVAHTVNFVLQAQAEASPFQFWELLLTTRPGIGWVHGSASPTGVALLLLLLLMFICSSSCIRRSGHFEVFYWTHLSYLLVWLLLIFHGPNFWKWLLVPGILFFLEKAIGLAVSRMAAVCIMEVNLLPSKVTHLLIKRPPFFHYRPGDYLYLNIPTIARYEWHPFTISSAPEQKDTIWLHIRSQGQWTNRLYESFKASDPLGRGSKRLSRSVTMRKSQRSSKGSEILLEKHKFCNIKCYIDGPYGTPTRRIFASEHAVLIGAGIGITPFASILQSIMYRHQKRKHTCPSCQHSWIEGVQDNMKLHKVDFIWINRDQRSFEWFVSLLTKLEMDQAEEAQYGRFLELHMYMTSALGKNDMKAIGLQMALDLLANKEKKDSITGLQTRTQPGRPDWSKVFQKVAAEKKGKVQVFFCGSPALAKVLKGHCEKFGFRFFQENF
Test [11] in a line: A549 cell viability effects, profiling panel, calcein-AM fluorescence, 48 h, basal (AID 1162). Note: test concentration not given here. As to conditions: higher = more signal.
The nature of test [12]: adipocyte viability effects, profiling panel, cell-based, 3T3-L1 adipocytes, calcein-AM fluorescence, 48 h, basal (AID 1163). Note: test concentration not given here. The settings on record: 3T3-L1 adipocytes viability, higher = more signal.
A short description of test [13]: HepG2 cell viability effects, profiling panel, calcein-AM fluorescence, 48 h, basal (AID 1164). Note: test concentration not given here. The settings on record: higher = more signal.
Test [14] can be described thus: MM1S cell viability effects, profiling panel, calcein-AM fluorescence, 48 h, basal (AID 1165).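 Note: viability of MM1S multiple myeloma cells under basal unstimulated conditions; test concentration not given here.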 The settings on record: higher = more signal.
Test [15] in a line: basal RPMI8226 viability, no added stimulus, profiling panel, cell-based, calcein-AM fluorescence, 48 h, PK04 Diversity Set (AID 1166).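 Note: cells grown under basal conditions without added stimulus; test concentration not given here.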 The settings on record: RPMI8226 myeloma viability, higher = more signal.
The nature of test [16]: basal HepG2 mitochondrial membrane potential changes, profiling panel, cell-based, JC-1 fluorescence, 24 h, 100 nL compound (AID 1167). Note: test concentration not given here. The settings on record: higher = more signal.
Test [17] in a line: basal 3T3-L1 adipocyte mitochondrial potential changes, profiling panel, cell-based, JC-1 fluorescence, 3T3-L1 adipocytes, 24 h, 100 nL compound (AID 1168). Note: test concentration not given here. As to conditions: JC-1 mitochondrial fluorescence, higher = more signal, called active from +8 up or from −8 down.
The nature of test [18]: basal RPMI8226 mitochondrial membrane potential changes, profiling panel, cell-based, JC-1 fluorescence, 24 h, 100 nL compound (AID 1169). Note: test concentration not given here. As to conditions: RPMI8226 myeloma, JC-1 mitochondrial potential fluorescence, higher = more signal.
Test [19] is described as follows: basal MM1S mitochondrial membrane potential changes, profiling panel, cell-based, JC-1 fluorescence, 24 h, 100 nL compound (AID 1170). Note: test concentration not given here. The settings on record: higher = more signal.
Test [20] can be described thus: A549 lung cancer cell viability effects, profiling panel, resazurin fluorescence, 24 h, PK04 Diversity Set (AID 1171). Note: test concentration not given here. As to conditions: higher = more signal, called active from +8 up or from −8 down.

Activity calls are given as the source filed them.

Chain of NADPH oxidase 4 (Homo sapiens) (Q9NPH5 whole entry, looked up): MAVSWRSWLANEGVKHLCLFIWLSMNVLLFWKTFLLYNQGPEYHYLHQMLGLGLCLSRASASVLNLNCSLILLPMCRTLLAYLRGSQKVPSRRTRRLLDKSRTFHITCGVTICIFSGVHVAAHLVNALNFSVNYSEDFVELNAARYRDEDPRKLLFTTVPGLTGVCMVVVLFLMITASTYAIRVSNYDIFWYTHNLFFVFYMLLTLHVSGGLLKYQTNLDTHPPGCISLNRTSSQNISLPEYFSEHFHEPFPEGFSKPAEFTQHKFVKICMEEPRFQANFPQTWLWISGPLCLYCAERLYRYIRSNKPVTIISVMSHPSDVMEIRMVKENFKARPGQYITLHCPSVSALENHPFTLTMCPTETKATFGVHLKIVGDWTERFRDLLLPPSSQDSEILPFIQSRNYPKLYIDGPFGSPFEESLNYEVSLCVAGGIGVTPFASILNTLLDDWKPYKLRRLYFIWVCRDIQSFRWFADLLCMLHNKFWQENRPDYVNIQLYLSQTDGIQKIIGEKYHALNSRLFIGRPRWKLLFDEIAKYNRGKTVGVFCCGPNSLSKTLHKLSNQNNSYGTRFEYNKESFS

As to `COCCOC(=O)N1C(=O)[C@@]2(c3cc(C#CCNC(N)=O)ccc31)[C@H](c1ccc(O)cc1)N1[C@H](c3ccccc3)[C@H](c3ccccc3)OC(=O)[C@H]1[C@@H]2C(=O)Nc1nc2ccccc2s1`, the z-score in test [1] was 3.62 (inactive); in test [3] it was 1.13 (inactive); in test [4], -0.361 (inactive); in test [5] it was 0.284 (inactive); in [6], -0.0972 (inactive); in test [7] it was 2.46. For the same molecule, the z-score in test [8] is 0.806 (inactive); in [9] it was 0.969 (inactive); in test [10], 1.33; in test [11] it was 1.7; in test [12], 0.663; in test [13], 0.461. Moreover, the z-score in [14] is 0.553; in test [15], -0.397; in [16], -2.95; in test [17], 1.56 (inactive); in test [18], -1.03; in test [19] it was 0.189. In test [20], the z-score is 1.69 (inactive). Also, in test [2], the composite z-score is 0.144.

For `O=C1c2ccccc2[C@@]2(Cc3ccccc3N(Cc3ccccc3)C2=O)[C@H](c2ccc(CO)cc2)N1C1CCCCC1`, the z-score in [1] is 0.414 (inactive); in test [3], -0.101 (inactive); in test [4], 0.546 (inactive); in test [5] it was 0.105 (inactive); in [6], 0.327 (inactive); in test [7], 0.126. Besides, the z-score in test [8] was 0.162 (inactive); in [9], -0.143 (inactive); in test [10], -0.548; in test [11], -0.774; in test [12], -0.752; in [13] it was -0.466. The z-score in test [14] was -0.144; in [15] it was -0.977; in test [16], -0.689; in test [17] it was 0.604 (inactive); in [18], -0.582; in test [19], -1.32. Moreover, the z-score in [20] was -0.022 (inactive). In test [2], this molecule had a composite z-score of 0.0437.

Turning to `COCCOC(=O)N1C(=O)[C@@]2(c3cc(C#CCNC(N)=O)ccc31)[C@H](c1ccc(OCCO)cc1)N1[C@H](c3ccccc3)[C@H](c3ccccc3)OC(=O)[C@H]1[C@@H]2C(=O)N1CCc2cc(OC)c(OC)cc2C1`, the z-score in test [1] was 0.506 (inactive); in [3], 3.71 (inactive); in test [4], 1.89 (inactive); in test [5] it was 0.523 (inactive); in test [6] it was 1.15 (inactive); in test [7] it was 0.307. Moreover, the z-score in test [8] was 1.89 (inactive); in test [9] it was 1.09 (inactive); in [10], 0.284; in test [11], 1.24; in test [12], 0.427; in [13], 0.34. In addition, the z-score is 0.451 in test [14]; -0.172 in test [15]; -1.04 in test [16]; 1.65 (inactive) in test [17]; -0.489 in test [18]; -1.32 in test [19]. In addition, the z-score in test [20] is -0.189 (inactive). This molecule also showed a composite z-score in [2] of 0.308.

Take `O=C(CS)NCCCCCCNC(=O)[C@H]1C[C@H]2C(=O)N3CCC[C@H]3C(=O)N2[C@H]1c1cccc(OCCO)c1`: the z-score in test [1] was -1.17 (inactive); in test [3] it was 5.08 (inactive); in [4] it was 0.331 (inactive); in test [5], -0.645 (inactive); in test [6], 0.253 (inactive); in [7], 0.598. Moreover, the z-score in test [8] is 1.25 (inactive); in test [9], 0.799 (inactive); in test [10], 0.0469; in test [11], -0.464; in test [12] it was -0.966; in test [13], -0.0465. Further, the z-score was -0.939 in [14]; 0.529 in [15]; -0.971 in [16]; -0.955 (inactive) in [17]; -0.127 in test [18]; -0.285 in test [19]. Further, in test [20], the z-score was 0.388 (inactive). The molecule also displayed a composite z-score in [2] of 0.105.

`CC(C)(C)OC(=O)CC[C@]1(C(=O)N2CCCCC2)N=C(c2ccc(OCCCO)cc2)O[C@H]1c1ccccc1N=[N+]=[N-]`: the z-score in [1] is 1.66 (inactive); in test [3], 32.1 (active); in test [4], 28.8 (active); in [5] it was 2.17 (inactive); in test [6], 7.7 (inactive); in [7], -0.167. For the same molecule, the z-score is -3.53 (inactive) in test [8]; 0.976 (inactive) in test [9]; -1.46 in test [10]; 1.12 in [11]; 0.768 in [12]; 0.63 in test [13]. Besides, the z-score in [14] is -2.03; in [15], -0.99; in test [16], 1.18; in [17] it was 1.92 (inactive); in [18], -0.862; in test [19] it was -0.715. Besides, the z-score in [20] is -0.0762 (inactive). In [2], this molecule displayed a composite z-score of 0.19.

The values are drawn from PubChem BioAssay.
